# The whole screen tested about 66,000 compounds, of which about 960 (1.5%) showed an effect of 50% or more. Many of the other results were omitted from the sample, so strong results are more common in it than they were.
# System: Trypanosoma brucei
# Assay: Trypanosoma brucei 72 hour study
# Type: functional, organism-based
# Design: scale not given: in the data most compounds retested in dose-response had high values
structure (smiles),measurement,setting,value
O=C1CC(c2cccc(O)c2)c2c(c(C(=O)O)cn2-c2ccccc2)N1 (centres undefined),Percent Effect,"30 µM, 30.03 µM",55.14%
O=C1CC(c2ccccc2)c2c(c(C(=O)O)cn2-c2ccccc2)N1 (centres undefined),Percent Effect,"30 µM, 30.03 µM",-0.2399%
O=C1CC(c2ccc(O)cc2)c2c(c(C(=O)O)cn2-c2ccccc2)N1 (centres undefined),Percent Effect,"30 µM, 30.03 µM",-5.69%
CC(=O)N1CCC2(CCN(C(=O)c3cccc(C(F)(F)F)c3)CC2)C1,Percent Effect,"30 µM, 30.03 µM",-21.66%
Cc1ccc(NC(=O)Cn2cc(I)cn2)cc1C,Percent Effect,"30 µM, 30.03 µM",-62.87%
CC(C)NC(=O)CCNC(=O)CCc1cc(Cl)cs1,Percent Effect,"30 µM, 30.03 µM",67.45%
COC(=O)CNC(=O)CCc1cc(Cl)cs1,Percent Effect,"30 µM, 30.03 µM",30.07%
CC(C)NC(=O)CCNC(=O)CCc1cc(Br)cs1,Percent Effect,"30 µM, 30.03 µM",-16.2%
CC(C)CN1C(=O)C2(CCN(Cc3ccc(F)cc3)C2)c2ccccc21 (centres undefined),Percent Effect,"30.3 µM, […]",100.2%
CC(C)CN1C(=O)C2(CCN(Cc3ccoc3)C2)c2ccccc21.O=C(O)C(F)(F)F (centres undefined),Percent Effect,"30.3 µM, […]",-10.51%
Cc1ccc(CN2CCC3(C2)C(=O)N(CC(C)C)c2ccccc23)s1 (centres undefined),Percent Effect,"30 µM, 30.03 µM",-8.12%
COCCN1CCC2(CC1)CC(NC(=O)COC)c1ccccc1O2.O=C(O)C(F)(F)F (centres undefined),Percent Effect,"30.3 µM, […]",-14.34%
CN(C)C(=O)c1n[nH]c2c1CN(CC1CCC1)C2.O=C(O)C(F)(F)F.O=C(O)C(F)(F)F,Percent Effect,"30.3 µM, […]",-41.36%
CC(C)CC(=O)N1C[C@@H]2CCN(c3ncccn3)C[C@@H]2C1.O=C(O)C(F)(F)F,Percent Effect,"30.3 µM, […]",-27.97%
Cc1cnc(C(=O)N2C[C@H]3CN(Cc4nccs4)C[C@H]3C2)cn1,Percent Effect,"30 µM, 30.03 µM",-50.26%
O=C(N1CCCC1)N1Cc2nccn2CC(COc2cccnc2)C1.O=C(O)C(F)(F)F (centres undefined),Percent Effect,"30.3 µM, […]",-5.824%
O=C(NCc1nn(-c2ccccc2)c2c1CCC2)N1CCSCC1,Percent Effect,"30 µM, 30.03 µM",-15.48%
CCC(C(=O)NCCc1ccn(-c2ccccc2)n1)N1CCCC1=O (centres undefined),Percent Effect,"30 µM, 30.03 µM",-6.42%
O=C(NCCc1ccn(-c2ccccc2)n1)N1CCC1,Percent Effect,"30 µM, 30.03 µM",105.4%
O=C(NCCc1ccn(-c2ccccc2)n1)N1CCSCC1,Percent Effect,10 µM,92.88%
O=C(NCCNc1ccccn1)N1CCSCC1,Percent Effect,"30 µM, 30.03 µM",-32.01%
CC1(C)CN(C(=O)NCCc2ccn(-c3ccccc3)n2)CCO1,Percent Effect,"30 µM, 30.03 µM",-25.69%
O=C(O)C(F)(F)F.c1csc(CN2C[C@H](OCC3CCOCC3)[C@H]3COC[C@H]32)n1,Percent Effect,"30.3 µM, […]",-15.06%
CS(=O)(=O)N1CC[C@H]2OCC[C@@]2(C(=O)NCCc2ccccn2)C1.O=C(O)C(F)(F)F,Percent Effect,"30.3 µM, […]",-43.43%
CC(C)(C)n1ncc(NCC(O)c2ccc(F)c(F)c2)c(Cl)c1=O (centres undefined),Percent Effect,"30 µM, 30.03 µM",-7.617%
CN(Cc1ccccn1)C(=O)[C@H]1CO[C@H]2CCN(CC3CC3)C[C@H]2C1.O=C(O)C(F)(F)F.O=C(O)C(F)(F)F,Percent Effect,"30.3 µM, […]",-96.69%
CNc1ncccc1C(=O)N1CCc2c(nc(N)[nH]c2=O)C1,Percent Effect,"30 µM, 30.03 µM",-10.23%
O=C(O)C(F)(F)F.O=C(O)C(F)(F)F.c1cncc(CN2CCc3c(nnn3CC3CC3)C2COCC2CC2)c1 (centres undefined),Percent Effect,"30 µM, 30.03 µM",26.56%
O=C(Nc1ccccc1)C1=CC2(CCNCC2)c2ccccc21,Percent Effect,"30.3 µM, […]",93.57%
O=C(C1=CC2(CCNCC2)c2ccccc21)N1CCCC1,Percent Effect,"30 µM, 30.03 µM",-13.07%
CC(=O)N1CCC2(C=C(C(=O)NC3CC3)c3ccccc32)CC1,Percent Effect,"30.3 µM, […]",3.653%
CC(=O)N1CCCC(c2ccc(Br)cn2)C1 (centres undefined),Percent Effect,"30.3 µM, […]",11.45%
CC(=O)N1CCCC(c2ccc(Cc3ccccc3)cn2)C1 (centres undefined),Percent Effect,"30.3 µM, […]",98.95%
CC(=O)N1CCCC(c2ccccn2)C1 (centres undefined),Percent Effect,"30.3 µM, […]",-37.51%
CC1(C)CN(Cc2csc(CS(C)(=O)=O)n2)Cc2ccccc21,Percent Effect,"30.3 µM, […]",100.6%
CS(=O)(=O)Cc1nc(CN2CCOc3ccccc3C2)cs1,Percent Effect,"30.3 µM, […]",7.732%
CS(=O)(=O)Cc1nc(CN2CCc3ccccc3CC2)cs1,Percent Effect,"30.3 µM, […]",3.123%
CCc1noc(CN(C)CC(c2cccs2)N2CCOCC2)n1 (centres undefined),Percent Effect,"30.3 µM, […]",-14.32%
O=C1CC[C@]2(CC[C@@H](NC(=O)NCc3ccccc3)CC2)N1,Percent Effect,"30.3 µM, […]",-21.31%
CC(C)C[C@@H]1N[C@H](C(=O)NC2CCOCC2)Cc2c[nH]c3cccc1c23,Percent Effect,"30.3 µM, […]",74.51%
CC(C)C[C@@H]1N[C@H](C(=O)NC(C)C)Cc2c[nH]c3cccc1c23,Percent Effect,"30.3 µM, […]",19.91%
O=C(NC1CCOCC1)C1CC(=O)N(Cc2ccccn2)C1 (centres undefined),Percent Effect,"30 µM, 30.03 µM",11.72%
CC(C)C[C@@H]1N[C@H](C(=O)NCC2CC2)Cc2c[nH]c3cccc1c23,Percent Effect,"30.3 µM, […]",62.49%
COC(=O)[C@@H]1Cc2c[nH]c3cccc(c23)[C@H](CC(C)C)N1,Percent Effect,"30.3 µM, […]",0.4079%
CCc1cccc(N2CCC(NC(=O)C3CCOCC3)CC2)c1,Percent Effect,10 µM,-25.13%
same,Percent Effect,"30.3 µM, […]",-1.63%
Cc1cnn(C2CCCN(C(=O)Cc3ccc(C#N)cc3)C2)c1 (centres undefined),Percent Effect,10 µM,-12.45%
same,Percent Effect,"30.3 µM, […]",-6.124%
CC(C)=CCN1C(=O)[C@H]2CC[C@@H]1CN(c1ncccc1F)C2,Percent Effect,"30 µM, 30.03 µM",-6.371%
Cc1cc(=O)n(CCNS(=O)(=O)c2cccc(C(F)(F)F)c2)cn1,Percent Effect,"30 µM, 30.03 µM",-14.9%
O=C(O)C(F)(F)F.O=C(O)C(F)(F)F.c1cncc(-c2ccc3c(c2)CCC32CCN(Cc3nccs3)CC2)c1,Percent Effect,"30.3 µM, […]",13.64%
O=C(O)C(F)(F)F.O=C(O)C(F)(F)F.c1cncc(-c2ccc3c(c2)CCC32CCN(Cc3ccco3)CC2)c1,Percent Effect,"30.3 µM, […]",53.48%
CN(C)CC(=O)N1CCC2(CCc3cc(-c4cccnc4)ccc32)CC1.O=C(O)C(F)(F)F.O=C(O)C(F)(F)F,Percent Effect,"30.3 µM, […]",1.858%
CNC(=O)CN1CC[C@H]2CN(C(=O)c3cccc(C)c3)C[C@H]2C1.O=C(O)C(F)(F)F,Percent Effect,"30.3 µM, […]",-49.02%
CC[C@H](C)[C@H](N)C(=O)Nc1nc(-c2cnc(N3CCOCC3)nc2)cs1,Percent Effect,"30.3 µM, […]",13.61%
CC[C@H](C)[C@H](N)C(=O)Nc1nc(-c2cnc(N(C)CCO)nc2)cs1,Percent Effect,"30.3 µM, […]",-2.058%
CC[C@H](C)[C@H](N)C(=O)Nc1nc(-c2cnc(N(C)C)nc2)cs1,Percent Effect,"30.3 µM, […]",53.79%
CC[C@@H](C)[C@@H](N)C(=O)Nc1cccc(-c2cnc(N(C)CCO)nc2)c1,Percent Effect,"30.3 µM, […]",-10.78%
CC[C@@H](C)[C@@H](N)C(=O)Nc1cccc(-c2cnc(N(C)C)nc2)c1,Percent Effect,"30.3 µM, […]",97.6%
CC[C@@H](C)[C@@H](N)C(=O)Nc1cccc(-c2cnc(N)nc2)c1,Percent Effect,"30.3 µM, […]",-21.58%
COc1ccc(N(c2ccccc2)c2ccc(C(=O)O)s2)cc1,Percent Effect,"30.3 µM, […]",-3.945%
O=C(O)CC(O)(CC(=O)O)C(=O)O.OCCN(Cc1ccncc1)CC1(c2ccc(Cl)cc2)CC1,Percent Effect,"30.3 µM, […]",-34.12%
Cn1cnc2c1C(COCC1CCOCC1)CN(C1CCOCC1)C2.O=C(O)C(F)(F)F.O=C(O)C(F)(F)F (centres undefined),Percent Effect,"30 µM, 30.03 µM",15.95%
Cl.c1cnc2c(c1)cc([C@H]1CCCO1)n2CCN1CCCC1,Percent Effect,"30.3 µM, […]",24.71%
Cn1cccc1C(=O)N1CCC2(CCCN2Cc2ccccc2)CC1.O=C(O)C(F)(F)F,Percent Effect,"30 µM, 30.03 µM",11.3%
CCn1nc(C)c2nnn(CC(=O)Nc3cccc(Cl)c3)c(=O)c21,Percent Effect,"30 µM, 30.03 µM",35.21%
CCn1nc(C)c2nnn(CC(=O)Nc3ccccc3)c(=O)c21,Percent Effect,"30.3 µM, […]",-5.47%
Cc1nn(C)c2c(=O)n(CC(=O)Nc3cc(Cl)cc(Cl)c3)nnc12,Percent Effect,"30 µM, 30.03 µM",63.83%
CCn1nc(C)cc1C(=O)N1C[C@@H]2C[C@@H](C)O[C@@H]2C1.O=C(O)C(F)(F)F,Percent Effect,"30.3 µM, […]",3.708%
COCC1CN(C(=O)c2ccoc2)Cc2cnn(CC3CCOCC3)c21.O=C(O)C(F)(F)F (centres undefined),Percent Effect,"30.3 µM, […]",-46.76%
NC1C=C(C(F)(F)F)NC=C1c1ccccc1 (centres undefined),Percent Effect,"30.3 µM, […]",8.109%
CC(C)CC(=O)N1C[C@@H]2CCN(c3cnccn3)C[C@@H]2C1.O=C(O)C(F)(F)F,Percent Effect,"30.3 µM, […]",-10.22%
CC(C)(C)S(=O)(=O)CCNC(=O)c1ccc2ccccc2c1,Percent Effect,"30 µM, 30.03 µM",-8.633%
CC(C)(C)S(=O)(=O)CCNC(=O)c1ccc2cc[nH]c2c1,Percent Effect,"30 µM, 30.03 µM",101.8%
CC(C)(C)OC(=O)NCCNC(=O)c1ccc2cc[nH]c2c1,Percent Effect,"30 µM, 30.03 µM",3.798%
CN1CCN(CCO)C(=O)C12CCN(Cc1ccsc1)CC2.O=C(O)C(F)(F)F.O=C(O)C(F)(F)F,Percent Effect,"30.3 µM, […]",-7.984%
CN(C(=O)[C@H]1CSCN1C(=O)OC(C)(C)C)C1CC1,Percent Effect,"30 µM, 30.03 µM",-17.54%
Cn1nc2c(cc1=O)CN(Cc1coc(-c3cccc(F)c3)n1)CC2,Percent Effect,"30.3 µM, […]",75.84%
Cn1nc2c(cc1=O)CN(Cc1coc(-c3ccc(F)cc3)n1)CC2,Percent Effect,"30.3 µM, […]",21.89%
Cn1nc2c(cc1=O)CN(Cc1coc(-c3ccccc3)n1)CC2,Percent Effect,"30.3 µM, […]",-6.992%
CN1CCN(c2ccc(F)cc2NC(=O)NCc2ccon2)CC1,Percent Effect,"30.3 µM, […]",-94.37%
Cc1nccn1CC1CCN(C(=O)Cc2ccccc2)CC1,Percent Effect,"30 µM, 30.03 µM",-11.09%
CC(C)N(C)Cc1cnc2n1CCN(Cc1ccsc1)C2.O=C(O)C(F)(F)F.O=C(O)C(F)(F)F,Percent Effect,"30.3 µM, […]",-0.145%
Cc1cc(-c2nccs2)nc(C2CCN(Cc3ccc(F)cc3)CC2)n1.Cl,Percent Effect,"30.3 µM, […]",-1.786%
Cc1cc(NC(=O)CN2CCc3cncnc3C2)on1,Percent Effect,"30.3 µM, […]",8.362%
same,Percent Effect,"10 mM, 10 mM as filed; unlikely as a test dose",-44.64%
CC(C)c1cc(NC(=O)CN2CCc3cncnc3C2)on1,Percent Effect,"30 µM, 30.03 µM",51%
CC(C)(C)c1cc(NC(=O)CN2CCc3cncnc3C2)on1,Percent Effect,"30.3 µM, […]",8.588%
same,Percent Effect,"10 mM, 10 mM as filed; unlikely as a test dose",-38.22%
COC[C@@H]1CCC[C@@]12CN(Cc1ccco1)CCO2.O=C(O)C(F)(F)F,Percent Effect,"30 µM, 30.03 µM",-1.793%
CCn1cc(N2Cc3nc(N4CCCC4)ncc3C2=O)cn1,Percent Effect,"30.3 µM, […]",-27.06%
Cc1cccnc1N1CCN(C(=O)C(C)n2ccnc2C(C)C)CC1 (centres undefined),Percent Effect,"30 µM, 30.03 µM",78.55%
Cc1cc(N2CCN(C(=O)C(C)n3ccnc3C(C)C)CC2)cc(C)n1 (centres undefined),Percent Effect,"30 µM, 30.03 µM",-26.06%
CC(C)c1nccn1C(C)C(=O)N1CCN(c2ccccc2Cl)CC1 (centres undefined),Percent Effect,"30 µM, 30.03 µM",16.25%

# Reference: ChEMBL document CHEMBL3988442, “University of Dundee, Small-Polar-MMV Screening Library” (2021)
